Measured values published in ChEMBL document CHEMBL3988442, “University of Dundee, Small-Polar-MMV Screening Library” (2021).
Among all 48,000 compounds or so, about 13,000 (27%) showed an effect of 50% or more. Some of the results follow.

Tested on: Wolbachia pipientis
Assay: Anti-Wolbachia Cell-Based Screen
Type: functional
Parameters: scale not given: in the data most compounds retested in dose-response had high values
Settings: 5 µM

| Compound | Percent Effect [%] |
| --- | --- |
| Cn1cc(CN2CCCC(CCCc3ccccn3)(C(N)=O)C2)cn1 (centres undefined) | 84.15 |
| COCc1noc(-c2ccc(N3CCCC3c3ccc(F)cc3)nc2)n1 (centres undefined) | 17.95 |
| COc1ccc(Cc2ncc3c(n2)CN(C(=O)C(C)(C)OC)C3)cc1 | 70.44 |
| O=C(CCSc1ccc(F)cc1)NS(=O)(=O)c1ccc2c(c1)OCCO2 | 5.18 |
| CN(C)C(=O)c1ccc(N2CCC3(CCC(=O)N(CCO)C3)CC2)nc1 | -10.7 |
| NS(=O)(=O)Cc1ccc(CNC(=O)NCC2CCOC2)cc1 (centres undefined) | -4.862 |
| Cc1cccc2[nH]c(C3CCN(C(=O)c4cnc[nH]c4=O)CC3)nc12 | -11.79 |
| COc1ccc(F)c(F)c1C(=O)N1C[C@@H](CN(C)CCO)[C@@H](CO)C1 | -3.681 |
| COC(=O)CNC(=O)C(C(C)C)n1cnc2cc(F)c(F)cc21 (centres undefined) | -6.926 |
| O=C(NCCNc1cnccn1)NCC1CCS(=O)(=O)C1 (centres undefined) | -2.4 |
| O=C(C1CCCC1)N1CC2(CCCN(C3COC3)C2)Cc2ccccc21 (centres undefined) | 99.05 |
| COc1nc2ccn(CCc3cnccn3)c(=O)c2cc1C#N | -4.634 |
| CC(=O)Nc1nc(C2CCN(C(=O)C3CCC3)CC2)cs1 | 103.4 |
| N#CCSCCCN1CCN(C(=O)c2ccccc2F)CC1 | 105.1 |
| CSCCC(NC(=O)c1ccc2ccccc2n1)C(=O)N(C)C (centres undefined) | -7.928 |
| Cc1ccc(C(C)NC(=O)N2CCN(C(=O)CC(F)(F)F)CC2)o1 (centres undefined) | -14.24 |
| Cc1nc(CN2CC(CO)Oc3ccccc32)sc1C (centres undefined) | -1.227 |
| Cn1nc(CNC(=O)CN2C(=O)CCC2=O)cc1C1CC1 | -2.201 |
| CC(C)C1CN(S(=O)(=O)c2cccc(C#N)c2)CCS1 (centres undefined) | -18.57 |
| CCc1nccn1CC(=O)Nc1cccc(C(=O)OC)c1 | 94.76 |
| Cc1cnn(CCNCC(=O)Nc2ccc(Br)cn2)c1 | -4.986 |
| O=C(CCn1cncn1)N1CC[C@@H](c2ccc3ccccc3c2)[C@H](O)C1 | 2.781 |
| Cc1nn(C)c2c(N(C)Cc3cccs3)nc(C3CC3)nc12 | 84.71 |
| Cn1cccc1C1CCCN1C(=O)NCCCn1cccn1 (centres undefined) | -1.835 |
| Cc1nc(-c2cccc(N3CCC(N[C@@H]4CCOC4)CC3)c2)cs1 | 61.49 |
| COc1ccccc1N1CCC(N2CCOCC(CO)C2)CC1 (centres undefined) | 9.24 |
| CC(C)c1cc(C(=O)NCCN2CCCS2(=O)=O)n[nH]1 | -2.781 |
| Fc1cccnc1CN1CCCCC1c1ccn2ccnc2n1 (centres undefined) | 6.686 |
| CN(Cc1ccsc1)C(=O)c1cc2c([nH]c1=O)CCCC2=O | 2.933 |
